Measured values: the supplement of paper PMC12669032
Values without a mark were called inactive.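 How the source made its calls: active = AUC reduced over 20% with Padj below 0.05 in at least 2 of 3 replicates; inactive = otherwise.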

Key:
Assay in all cases: growth AUC relative to DMSO control (median of replicates) (fraction); higher = more growth (less inhibition), active = hit call of the paper
Conditions in all cases: 20 µM; 24 h
Akkermansia muciniphila = test system: Akkermansia muciniphila
Procedure, shortened: (§1)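 Starting at OD600 0.05, gut bacterial monocultures in mGAM were grown anaerobically at 37 °C with 20 µM compound (1% DMSO) under pierced gas-permeable seals. OD600 was read every hour for 24 h, and the lowest OD of each curve was set to 0. Area under the growth curve was normalised to the plate median of solvent-only wells, or to row and column medians on the industrial chemical plate, and the median of three biological replicates grown on separate days is given.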

Bacteroides caccae = test system: Bacteroides caccae
Procedure, shortened: as §1

Bacteroides clarus = test system: Bacteroides clarus
Procedure, shortened: as §1

Bacteroides dorei = test system: Bacteroides dorei
Procedure, shortened: as §1

Bacteroides stercoris = test system: Bacteroides stercoris
Procedure, shortened: as §1

[1] = test system: Bacteroides thetaiotaomicron
Procedure, shortened: as §1

Bacteroides uniformis = test system: Bacteroides uniformis
Procedure, shortened: as §1

[2] = test system: Bifidobacterium longum subsp. longum
Procedure, shortened: as §1

Clostridium difficile = test system: Clostridium difficile
Procedure, shortened: as §1

Collinsella aerofaciens = test system: Collinsella aerofaciens
Procedure, shortened: as §1

Coprococcus comes = test system: Coprococcus comes
Procedure, shortened: as §1

Escherichia coli ED1a = test system: Escherichia coli ED1a
Procedure, shortened: as §1

Escherichia coli IAI1 = test system: Escherichia coli IAI1
Procedure, shortened: as §1

Eubacterium rectale = test system: Eubacterium rectale
Procedure, shortened: as §1

[3] = test system: Fusobacterium nucleatum subsp. animalis
Procedure, shortened: as §1

Lactobacillus gasseri = test system: Lactobacillus gasseri
Procedure, shortened: as §1

Lactobacillus paracasei = test system: Lactobacillus paracasei
Procedure, shortened: as §1

Odoribacter splanchnicus = test system: Odoribacter splanchnicus
Procedure, shortened: as §1

[4] = test system: Parabacteroides distasonis
Procedure, shortened: as §1

Parabacteroides merdae = test system: Parabacteroides merdae
Procedure, shortened: as §1

Row | Structure (SMILES) | growth AUC (Akkermansia muciniphila) | growth AUC (Bacteroides caccae) | growth AUC (Bacteroides clarus) | growth AUC (Bacteroides dorei) | growth AUC (Bacteroides stercoris) | growth AUC [1] | growth AUC (Bacteroides uniformis) | growth AUC [2] | growth AUC (Clostridium difficile) | growth AUC (Collinsella aerofaciens) | growth AUC (Coprococcus comes) | growth AUC (Escherichia coli ED1a) | growth AUC (Escherichia coli IAI1) | growth AUC (Eubacterium rectale) | growth AUC [3] | growth AUC (Lactobacillus gasseri) | growth AUC (Lactobacillus paracasei) | growth AUC (Odoribacter splanchnicus) | growth AUC [4] | growth AUC (Parabacteroides merdae)
1 | O=[N+]([O-])c1cc(C(F)(F)F)c(Cl)c([N+](=O)[O-])c1Nc1ncc(C(F)(F)F)cc1Cl | 1.01 | 0.55 (active) | 0.322 (active) | 0.672 (active) | 0.00814 (active) | 0.0138 (active) | 0.0147 (active) | 0.705 (active) | 0.914 | 0.886 | 0.953 | 0.98 | 0.986 | 0.995 | 0.885 | 0.807 | 0.578 (active) | 1.02 | 0.905 | 0.0369 (active)
2 | CCNc1nc(NC(C)C)nc(OC)n1 | 1.15 | 0.971 | 1.02 | 0.941 | 1.03 | 1 | 0.969 | 1.01 | 0.981 | 0.962 | 1.02 | 1 | 0.999 | 1.05 | 1.05 | 0.911 | 0.969 | 1.01 | 0.922 | 0.982
3 | O=C(Nc1ccccc1)c1ccccc1I | 0.823 | 1.03 | 1 | 0.994 | 1.05 | 1.01 | 0.975 | 1.03 | 1.08 | 1.07 | 1.05 | 1.04 | 1 | 0.97 | 1.04 | 1.09 | 0.96 | 0.989 | 0.991 | 1.01
4 | CCOP(=S)(OCC)Oc1ccc(Cl)cc1Cl | 0.962 | 1.03 | 0.963 | 1.02 | 1.04 | 0.979 | 0.987 | 1.04 | 1.02 | 1.04 | 1.03 | 1.01 | 1.02 | 0.953 | 1.03 | 1 | 1.07 | 1.02 | 1.05 | 0.997
5 | Cc1nc(N(C)C=O)nc(OC(=O)N(C)C)c1C | 1.01 | 0.986 | 0.998 | 0.985 | 0.955 | 0.977 | 0.971 | 1 | 0.963 | 0.992 | 0.995 | 0.975 | 0.954 | 1.03 | 1.06 | 0.976 | 0.985 | 0.981 | 1.04 | 0.982
6 | ClC1=C(Cl)C2(Cl)C3C4C=CC(C4)C3C1(Cl)C2(Cl)Cl (stereo not given) | 1.11 | 1.02 | 0.987 | 1.01 | 1.02 | 1.03 | 1.01 | 0.998 | 1.02 | 1.01 | 1.02 | 0.996 | 1.02 | 0.986 | 1 | 0.955 | 0.997 | 1.05 | 1.05 | 1.02
7 | CCN(C(=O)n1nnn(-c2ccccc2Cl)c1=O)C1CCCCC1 | 0.87 | 0.84 | 0.508 (active) | 0.513 (active) | 0.118 (active) | 0.107 (active) | 0.0622 (active) | 0.988 | 0.992 | 0.925 | 0.942 | 0.969 | 0.989 | 0.956 | 1.01 | 1.01 | 0.827 | 0.97 | 0.682 (active) | 0.411 (active)
8 | CS/C(C)=N/OC(=O)N(C)SN(C)C(=O)O/N=C(\C)SC | 0.98 | 1.02 | 0.943 | 1.05 | 1.09 | 1.03 | 1.02 | 1.04 | 1.01 | 0.932 | 0.98 | 1.02 | 1.01 | 1.17 | 1.04 | 1.05 | 0.941 | 1.04 | 1.03 | 1.03
